Experiment [1] is described as follows: AP1 Signaling Pathway (AID 357; active means well fitted curve in either direction with a large enough effect, not every such curve was filed as active;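 further: ME-180 reporter cells stimulated with EGF at its EC50 level; on the % scale 0 is the no-effect control and ±100 the full control effect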). To be noted: ME-180 AP-1-bla reporter, EGF-induced, beta-lactamase ratio, 5 h; at 7.69 µM (top of the series) unless noted. Put shortly:
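In this screen, ME-180 cells in Opti-MEM with 0.5% dialyzed FBS received EC50 EGF and compound titrations for 5 h. AP-1 reporter beta-lactamase was detected via CCF4 ratio, giving AC50 for positive and negative modulators.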

Experiment [2] deals with Cytochrome P450 1A2 (Homo sapiens) (UniProt P05177). Nature of the experiment: p450-cyp1a2 (AID 410; calls by dose curve;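 further: -100% = full effect of reference inhibitor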). Put shortly:
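Read-out is luminescence from luciferin produced by CYP1A2 demethylation of Luciferin-ME (100uM, at Km). Detection reagent stopped the 60 min NADPH-dependent reaction; signals were normalized to 57 uM furafylline.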

Experiment [3] is described as follows: NFAT Signaling Pathway (AID 444; active means well fitted curve in either direction with a large enough effect, not every such curve was filed as active;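 further: carbachol stimulus at about its EC50 of 1 µM final; on the % scale 0 is the no-effect control and ±100 the full control effect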). To be noted: Jurkat NFAT-bla M1, carbachol, beta-lactamase ratio, 5 h; at 7.69 µM (top of the series) unless noted. Put shortly:
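Read-out: CCF4 FRET ratio (460 nm/530 nm) after 1 h RT dye loading, used for %activity and AC50 from titration series. Cells: Jurkat NFAT-β-lactamase/M1 line, treated with compound plus 1 uM carbachol for 5 h, 37 °C.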

The nature of experiment [4]: Stat Signaling Pathway (AID 446; active means well fitted curve in either direction with a large enough effect, not every such curve was filed as active;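 further: ME-180 cervical cancer cells given 40 pM IL-6 alongside compound; SIE-controlled beta-lactamase reporter measured as 460/530 nm FRET emission ratio; on the % scale 0 is the no-effect control and ±100 the full control effect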). To be noted: ME-180 (cervical carcinoma) SIE beta-lactamase reporter, IL-6 stimulated, 5 h; at 7.69 µM (top of the series) unless noted. Put shortly: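 Overnight-plated ME-180 cells bearing a STAT Inducible Element beta-lactamase reporter; 5 h co-exposure to compound and 40 pM IL-6; values normalized to 300 pM IL-6 and 125 nM JAK inhibitor controls.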
Experiment [5] concerns the target Glucocorticoid receptor (Homo sapiens) (UniProt P04150). Kind of experiment: GR-GFP Redistribution (AID 450;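 active means compounds whose dose series gives a full or clear partial fitted curve of increased nuclear translocation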; further: potency means the concentration at half of the fitted maximal effect). To be noted: U2OS GR-GFP nuclear translocation, laser cytometry, 2 h.
Experiment [6] concerns the target 3',5'-cyclic-AMP phosphodiesterase 4B (Homo sapiens) (UniProt Q07343). Kind of experiment: qHTS Assay for Inhibitors of PDE-IV (AID 607; active means well fitted activation curve with a large enough effect in the main read-out, with a control signal flat, not every such curve was filed as active; further: % of control where 0% means no effect). The method in brief:
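Live HEK293 cells with a modified cyclic nucleotide-gated (CNG) channel report intracellular cAMP via membrane-potential dye fluorescence (ex 535/em 590 nm). Endogenous PDE-IV was targeted. Compounds were tested at up to 22.9 uM final; RO 20-1724 100 uM served as control.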
For orientation: qHTS replaces the single test concentration by a dilution series.

The target in experiment [7] is Guanine nucleotide-binding protein G(i) subunit alpha-1 (Homo sapiens) (UniProt P63096). Nature of the experiment: qHTS Assay for Inhibitors of RGS12 GoLoco Motif Activity (Green Fluorophore) (AID 879).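 Further: 0% = labeled peptide with Gαi1 and full inhibition = labeled peptide alone without protein; negative values mean loss of peptide binding seen as reduced polarization.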 The method in brief:
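A drop in FITC polarization marked displacement of the FITC-tagged RGS12 GoLoco peptide (10 nM) from Gαi1 (50 nM). Compounds were incubated 10 min at room temperature in Tris pH 7.5 buffer containing 150 mM NaCl, 0.1 mM GDP and 0.05% NP40; unlabeled peptide titration served as control.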

Experiment [8] in a line: qHTS Assay for Identification of Small Molecule Antagonists for NFkB Signaling Pathway (AID 895; active means well fitted inhibition curve with a large enough effect in the signal ratio, with a control signal flat, not every such curve was filed as active; the % refers to the signal ratio; further: on the % scale 0 is the no-effect control and ±100 the full control effect). The method in brief:
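Beta-lactamase reporter read-out (460 and 530 nm emission ratio, 405 nm excitation, 2 hrs substrate loading RT) after 5 hr stimulation with 10 pM TNF alpha in compound-treated NFkB-bla ME-180 cells in low-serum medium.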

Experiment [9] is described as follows: qHTS Assay for Identification of Small Molecule Agonists for Thrombopoietin (TPO) Signaling Pathway (AID 917). Further: on the % scale 0 is the no-effect control and ±100 the full control effect. Put shortly:
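Quantitative HTS for pathway activators: compounds were pin-transferred onto IL-3-starved Ba/F3 cells expressing human TPO receptor, TPO was added at its EC50 (26 pM final), and after 24 hrs at 37 C reporter luciferase was measured.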

For experiment [10], the target named is Muscarinic acetylcholine receptor M1 (Rattus norvegicus) (UniProt P08482). Nature of the experiment: qHTS Assay for Antagonists of Acetylcholine Muscarinic M1 Receptor: Kinetic Measurement of Intracellular Calcium Response (AID 943).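 Further: Fluo-4 calcium signal as peak divided by basal fluorescence over 4 min; nearly all actives have a fitted effect of over 75% in size.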 The method in brief: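 Quantitative HTS in CHO-M1 (rat receptor) cells: 10 min compound exposure ahead of 100 nM carbachol, Fluo-4 fluorescence followed 4 min, value expressed as peak-to-basal ratio.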

Experiment [11] has the same target. Nature of the experiment: qHTS Assay for Antagonists of Acetylcholine Muscarinic M1 Receptor: Measurement of IP-One Response (AID 944). Further: nearly all actives have a fitted effect of over 75% in size. The method in brief: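 Antagonism was measured as loss of carbachol-driven (EC80) IP1 accumulation in CHO cells carrying rat M1, using a homogeneous IP-One TR-FRET kit read at 620 and 665 nm.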
Experiment [12] concerns the target Pyruvate kinase (Leishmania mexicana) (UniProt Q27686). Kind of experiment: qHTS Validation Assay for Inhibitors of Leishmania Mexicana Pyruvate Kinase (AID 945).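 Further: 0% = DMSO only neutral control wells.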 The method in brief: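 The enzyme is a highly purified E451W mutant of LmPYK used at 0.2 nM. It converts 0.5 mM PEP and 0.1 mM ADP over 1 h at room temperature; product ATP is quantified by luciferase luminescence relative to DMSO controls.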

Experiment [13] has as its target Pyruvate kinase PKM (Homo sapiens) (UniProt P14618). Kind of experiment: qHTS Assay for Activators of Human Muscle Pyruvate Kinase (AID 954; active means well fitted curve in the direction sought with a large enough effect, not every such curve was filed as active;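 further: 0% = uninhibited enzyme and -100% = no enzyme or full thiadiazolimine inhibition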). The method in brief:
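Screening used highly purified human pyruvate kinase M2 under submaximal activity, with PEP at its Km and ADP below Km. After an hour at room temperature, ATP was read by luciferase luminescence.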

Experiment [14] addresses Alpha-galactosidase A (Homo sapiens) (UniProt P06280). Nature of the experiment: Counterscreen for Glucocerebrosidase Inhibitors: qHTS Assay for Human alpha-Galactosidase at pH 4.5 (AID 992). Further: 0% is about no effect. Put shortly:
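Each compound is preincubated briefly with 2 nM enzyme before substrate addition (80 uM); plates then sit 20 min at ambient temperature, are quenched with 1M NaOH/1M glycine, and read fluorometrically.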
On the technique in general: A counterscreen serves to expose hits that act by an unwanted route or on another target.

Experiment [15] has as its target alpha-glucosidase (Oryza sativa, rice) (UniProt Q653V4). Nature of the experiment: Counterscreen for Glucocerebrosidase Inhibitors: qHTS Assay for Rice alpha-Glucosidase at pH 5.0 (AID 997).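 Further: 0% = full activity with enzyme and -100% = basal without enzyme.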 The method in brief:
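Endpoint fluorogenic assay at pH 5.0: compounds (0.7 nM to 77 uM) titrated against 4 nM rice enzyme and 400 uM 4-MU-alpha-glucoside for 20 min at room temperature; NaOH/glycine stop, read ex 365/em 440 nm, Hill-fitted AC50.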

The target in experiment [16] is Glucocorticoid receptor (Homo sapiens) (UniProt P04150). Nature of the experiment: GR-EFC Redistribution (AID 451; calls by dose curve; further: potency means the concentration at half of the fitted maximal effect). To be noted: CHO-K1 GR-EFC translocation, beta-gal luminescence, 2 h. The method in brief:
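Translocation of GR-ED fusion to nuclear EA restores b-gal, read by luminescence after 1 h room-temperature detection. Engineered CHO-K1 biosensor cells, 1,000/well, exposed 2 h at 37 C to titrations up to 46 uM final.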

For experiment [17], the target named is Mitogen-activated protein kinase 10 (Mus musculus) (UniProt Q61831). Kind of experiment: JNK3 AlphaScreen Assay (AID 530; active means well fitted curve in either direction with a large enough effect, not every such curve was filed as active). The method in brief: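 Kinase buffer: 20 mM Tris-HCl pH 7.6, 10 mM MgCl2, 1 mM DTT, 0.1 mM Na3VO4, 0.01% Tween-20; ATP 10 uM. Substrate biotin-GST-cJun(1-79), enzyme from activated HepG2 lysates. Detection by Ser73 phospho-antibody AlphaScreen.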
Background: Alpha assays give light when donor and acceptor beads are brought close together.

The target of experiment [18] is Cytochrome P450 2C9 (Homo sapiens) (UniProt P11712). Kind of experiment: qHTS Assay for Inhibitors and Substrates of Cytochrome P450 2C9 (AID 883). Further: on the % scale 0 is the no-effect control and ±100 the full control effect; nearly all actives have a fitted effect of over 60% in size. Put shortly: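 Luminescent read-out of deoxyluciferin hydroxylation, normalized to 57uM sulphaphenazole (AC100). Reaction: 10nM enzyme, 100uM Luciferin-H (equal to KM), 25mM KPO4, 10 min compound preincubation, then 60 min with NADPH regeneration, both at 37C.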

Experiment [19] deals with Cytochrome P450 2D6 (Homo sapiens) (UniProt P10635). Nature of the experiment: qHTS Assay for Inhibitors and Substrates of Cytochrome P450 2D6 (AID 891).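 Further: luciferin methyl ether substrate demethylated by CYP2D6 with NADPH regeneration; on the % scale 0 is the no-effect control and ±100 the full control effect; nearly all actives have a fitted effect of over 60% in size.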 Put shortly:
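Luminescent read-out of luciferin formed by 5 nM human CYP2D6 demethylating 30 uM Luciferin-ME EGE (Km level) over 60 min at room temperature after NADPH regeneration addition. Data normalized to full inhibition by 1.43 uM quinidine.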

For experiment [20], the target named is Cytochrome P450 2C19 (Homo sapiens) (UniProt P33261). Nature of the experiment: qHTS Assay for Inhibitors and Substrates of Cytochrome P450 2C19 (AID 899). Further: on the % scale 0 is the no-effect control and ±100 the full control effect; nearly all actives have a fitted effect of over 60% in size. Put shortly: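 Luminescence readout of luciferin formed from 10uM Luciferin-H EGE (KM level) by 5 nM CYP2C19 in 50mM KPO4. 60 min NADPH-driven reaction at 37C after 10 min compound preincubation; data scaled to 57uM ketoconazole inhibition.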

Experiment [21] addresses Cytochrome P450 3A4 (Homo sapiens) (UniProt P08684). Nature of the experiment: qHTS Assay for Activators of Cytochrome P450 3A4 (AID 885). Further: nearly all actives have a fitted effect of over 65% in size. The method in brief:
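Using 20nM recombinant human CYP3A4 in potassium phosphate (200mM), substrate Luciferin-PPXE at 25uM, luminescent luciferin detection followed a 60-min RT NADPH reaction; data scaled to 57 uM ketoconazole.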

Experiment [22] has the same target. Kind of experiment: qHTS Assay for Inhibitors and Substrates of Cytochrome P450 3A4 (AID 884). Further: potency means the concentration at half of the fitted maximal effect; nearly all actives have a fitted effect of over 50% in size. The method in brief:
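Luminescent readout of luciferin produced by CYP3A4 (20 nM) dealkylation of Luciferin-PPXE, 25 uM (its KM). NADPH-driven reaction ran 60 min at RT after 10 min compound preincubation; data scaled to 57 uM ketoconazole as 100% inhibition.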

The results in this text go back to PubChem BioAssay (NCATS).

Values without a mark were called inactive. Records with an inconclusive call do not appear. Activity calls are given as the source filed them. Unless noted, the call rests on the fitted dose curve; in most records, active means well fitted curve in the direction sought with a large enough effect; inconclusive means small, poorly fitted or top-dose-only effect, or another doubt; inactive means no such curve, though single readings can be large; an effect the other way counts as inactive or inconclusive.

Glucocorticoid receptor (Homo sapiens), sequence (P04150 whole entry, looked up, the tested form may be a part): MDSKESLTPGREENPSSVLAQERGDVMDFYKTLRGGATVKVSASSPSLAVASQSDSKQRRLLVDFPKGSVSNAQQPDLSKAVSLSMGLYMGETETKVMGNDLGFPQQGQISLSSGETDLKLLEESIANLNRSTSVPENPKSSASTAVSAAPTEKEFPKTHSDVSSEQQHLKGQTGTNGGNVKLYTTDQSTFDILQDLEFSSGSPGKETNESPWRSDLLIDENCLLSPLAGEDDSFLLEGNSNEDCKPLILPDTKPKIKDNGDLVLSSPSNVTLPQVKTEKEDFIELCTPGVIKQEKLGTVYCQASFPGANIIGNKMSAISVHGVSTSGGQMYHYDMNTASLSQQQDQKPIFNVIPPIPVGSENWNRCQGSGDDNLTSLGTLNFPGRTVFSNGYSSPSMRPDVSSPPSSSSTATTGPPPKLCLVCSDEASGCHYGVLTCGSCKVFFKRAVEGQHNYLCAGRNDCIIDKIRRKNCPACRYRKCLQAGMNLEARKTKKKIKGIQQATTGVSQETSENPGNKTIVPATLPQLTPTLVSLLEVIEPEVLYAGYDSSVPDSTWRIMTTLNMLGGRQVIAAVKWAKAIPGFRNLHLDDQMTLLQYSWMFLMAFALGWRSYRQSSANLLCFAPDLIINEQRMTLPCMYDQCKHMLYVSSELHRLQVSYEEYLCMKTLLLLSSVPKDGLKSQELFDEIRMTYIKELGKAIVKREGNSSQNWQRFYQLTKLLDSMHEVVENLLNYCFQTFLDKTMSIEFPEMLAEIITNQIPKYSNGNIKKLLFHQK
3',5'-cyclic-AMP phosphodiesterase 4B (Homo sapiens), sequence (Q07343 whole entry, looked up): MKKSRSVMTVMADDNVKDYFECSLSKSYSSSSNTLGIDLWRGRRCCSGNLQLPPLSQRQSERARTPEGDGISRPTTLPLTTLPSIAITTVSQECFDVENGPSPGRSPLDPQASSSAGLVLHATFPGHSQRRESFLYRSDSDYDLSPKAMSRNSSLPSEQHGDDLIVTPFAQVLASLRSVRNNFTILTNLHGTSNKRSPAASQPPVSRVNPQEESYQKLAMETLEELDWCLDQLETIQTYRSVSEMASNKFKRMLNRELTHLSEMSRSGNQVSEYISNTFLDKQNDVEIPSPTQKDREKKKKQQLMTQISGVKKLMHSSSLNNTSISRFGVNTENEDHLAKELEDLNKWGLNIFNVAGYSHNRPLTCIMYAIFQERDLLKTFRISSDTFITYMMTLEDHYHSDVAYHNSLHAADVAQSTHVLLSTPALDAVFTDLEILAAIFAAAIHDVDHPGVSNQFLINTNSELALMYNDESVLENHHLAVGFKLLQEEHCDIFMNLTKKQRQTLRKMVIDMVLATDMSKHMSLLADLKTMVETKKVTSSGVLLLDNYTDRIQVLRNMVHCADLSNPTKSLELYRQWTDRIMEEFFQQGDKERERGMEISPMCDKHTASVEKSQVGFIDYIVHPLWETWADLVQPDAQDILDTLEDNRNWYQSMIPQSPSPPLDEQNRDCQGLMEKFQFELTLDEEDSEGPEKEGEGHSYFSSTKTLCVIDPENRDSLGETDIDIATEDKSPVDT
Cytochrome P450 1A2 (Homo sapiens), sequence (P05177 whole entry, looked up): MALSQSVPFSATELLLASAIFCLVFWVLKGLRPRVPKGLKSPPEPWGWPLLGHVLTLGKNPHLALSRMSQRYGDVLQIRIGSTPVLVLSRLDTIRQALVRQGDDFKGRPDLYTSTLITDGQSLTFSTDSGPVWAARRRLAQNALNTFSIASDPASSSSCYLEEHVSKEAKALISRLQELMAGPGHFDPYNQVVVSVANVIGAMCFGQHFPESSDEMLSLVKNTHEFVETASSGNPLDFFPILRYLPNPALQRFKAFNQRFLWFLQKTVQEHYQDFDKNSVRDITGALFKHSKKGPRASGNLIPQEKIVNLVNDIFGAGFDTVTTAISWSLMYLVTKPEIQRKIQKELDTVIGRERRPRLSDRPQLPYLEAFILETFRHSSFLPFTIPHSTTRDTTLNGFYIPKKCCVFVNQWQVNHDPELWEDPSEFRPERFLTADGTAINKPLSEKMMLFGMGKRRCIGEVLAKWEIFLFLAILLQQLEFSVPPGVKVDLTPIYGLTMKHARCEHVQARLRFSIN
Cytochrome P450 3A4 (Homo sapiens), sequence (P08684 whole entry, looked up): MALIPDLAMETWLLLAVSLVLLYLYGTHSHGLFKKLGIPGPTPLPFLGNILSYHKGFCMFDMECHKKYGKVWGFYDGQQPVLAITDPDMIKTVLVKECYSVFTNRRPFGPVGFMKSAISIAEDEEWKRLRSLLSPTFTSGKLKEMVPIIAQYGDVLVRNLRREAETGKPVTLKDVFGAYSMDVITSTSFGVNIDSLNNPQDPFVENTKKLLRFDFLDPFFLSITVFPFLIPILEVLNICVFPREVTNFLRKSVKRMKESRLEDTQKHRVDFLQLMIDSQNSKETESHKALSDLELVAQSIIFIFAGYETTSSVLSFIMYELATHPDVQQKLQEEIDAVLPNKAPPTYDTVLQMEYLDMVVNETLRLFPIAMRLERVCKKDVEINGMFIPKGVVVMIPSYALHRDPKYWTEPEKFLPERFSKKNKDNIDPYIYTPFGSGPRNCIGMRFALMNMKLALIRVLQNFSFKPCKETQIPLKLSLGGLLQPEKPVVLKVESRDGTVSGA
Pyruvate kinase (Leishmania mexicana), sequence (Q27686 2-499 E452W): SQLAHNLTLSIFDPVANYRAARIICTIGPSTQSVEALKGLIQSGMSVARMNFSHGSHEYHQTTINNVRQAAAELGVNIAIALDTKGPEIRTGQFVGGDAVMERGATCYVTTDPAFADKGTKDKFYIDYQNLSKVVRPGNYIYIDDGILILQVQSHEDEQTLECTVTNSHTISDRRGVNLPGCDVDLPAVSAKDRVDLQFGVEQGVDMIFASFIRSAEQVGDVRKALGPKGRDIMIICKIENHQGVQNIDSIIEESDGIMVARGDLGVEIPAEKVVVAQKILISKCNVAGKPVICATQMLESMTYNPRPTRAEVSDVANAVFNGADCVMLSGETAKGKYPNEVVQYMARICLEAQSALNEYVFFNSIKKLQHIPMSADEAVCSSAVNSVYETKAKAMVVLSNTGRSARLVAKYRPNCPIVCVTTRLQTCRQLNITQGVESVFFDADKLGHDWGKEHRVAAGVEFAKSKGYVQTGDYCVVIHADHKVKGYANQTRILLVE
Guanine nucleotide-binding protein G(i) subunit alpha-1 (Homo sapiens), sequence (P63096 whole entry, looked up): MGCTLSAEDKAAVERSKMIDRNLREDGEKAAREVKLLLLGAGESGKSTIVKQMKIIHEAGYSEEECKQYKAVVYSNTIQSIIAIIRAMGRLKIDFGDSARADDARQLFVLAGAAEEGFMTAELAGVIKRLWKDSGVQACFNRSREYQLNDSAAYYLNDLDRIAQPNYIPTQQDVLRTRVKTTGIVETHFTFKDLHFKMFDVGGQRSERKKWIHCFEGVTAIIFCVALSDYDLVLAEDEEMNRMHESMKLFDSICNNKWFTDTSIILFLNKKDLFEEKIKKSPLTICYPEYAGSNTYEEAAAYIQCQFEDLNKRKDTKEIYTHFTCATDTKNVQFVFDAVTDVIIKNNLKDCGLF
Muscarinic acetylcholine receptor M1 (Rattus norvegicus), sequence (P08482 whole entry, looked up): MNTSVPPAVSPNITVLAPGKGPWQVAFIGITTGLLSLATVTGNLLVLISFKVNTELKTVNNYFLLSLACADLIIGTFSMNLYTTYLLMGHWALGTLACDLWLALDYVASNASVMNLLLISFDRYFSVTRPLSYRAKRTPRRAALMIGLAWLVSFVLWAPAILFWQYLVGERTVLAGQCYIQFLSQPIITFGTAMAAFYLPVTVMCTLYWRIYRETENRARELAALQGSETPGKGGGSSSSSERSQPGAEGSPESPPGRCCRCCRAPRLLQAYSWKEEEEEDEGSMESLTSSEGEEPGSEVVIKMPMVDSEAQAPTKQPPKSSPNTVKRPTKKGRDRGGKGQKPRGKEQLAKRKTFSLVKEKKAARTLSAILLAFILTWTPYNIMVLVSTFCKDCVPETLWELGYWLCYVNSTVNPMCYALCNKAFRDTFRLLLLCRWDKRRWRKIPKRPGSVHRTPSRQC
Alpha-galactosidase A (Homo sapiens), sequence (P06280 whole entry, looked up): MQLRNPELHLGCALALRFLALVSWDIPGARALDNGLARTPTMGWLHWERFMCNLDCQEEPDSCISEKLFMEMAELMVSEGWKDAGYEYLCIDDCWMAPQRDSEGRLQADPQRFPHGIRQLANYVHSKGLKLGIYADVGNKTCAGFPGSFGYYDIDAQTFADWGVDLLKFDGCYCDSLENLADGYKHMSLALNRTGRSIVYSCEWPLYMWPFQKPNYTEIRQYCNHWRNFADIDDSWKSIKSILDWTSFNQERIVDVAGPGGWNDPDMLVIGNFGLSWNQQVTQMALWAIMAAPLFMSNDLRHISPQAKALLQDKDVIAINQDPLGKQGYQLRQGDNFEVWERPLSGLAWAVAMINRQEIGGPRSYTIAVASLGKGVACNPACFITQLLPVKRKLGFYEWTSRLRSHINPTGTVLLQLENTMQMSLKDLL
Pyruvate kinase PKM (Homo sapiens), sequence (P14618 whole entry, looked up): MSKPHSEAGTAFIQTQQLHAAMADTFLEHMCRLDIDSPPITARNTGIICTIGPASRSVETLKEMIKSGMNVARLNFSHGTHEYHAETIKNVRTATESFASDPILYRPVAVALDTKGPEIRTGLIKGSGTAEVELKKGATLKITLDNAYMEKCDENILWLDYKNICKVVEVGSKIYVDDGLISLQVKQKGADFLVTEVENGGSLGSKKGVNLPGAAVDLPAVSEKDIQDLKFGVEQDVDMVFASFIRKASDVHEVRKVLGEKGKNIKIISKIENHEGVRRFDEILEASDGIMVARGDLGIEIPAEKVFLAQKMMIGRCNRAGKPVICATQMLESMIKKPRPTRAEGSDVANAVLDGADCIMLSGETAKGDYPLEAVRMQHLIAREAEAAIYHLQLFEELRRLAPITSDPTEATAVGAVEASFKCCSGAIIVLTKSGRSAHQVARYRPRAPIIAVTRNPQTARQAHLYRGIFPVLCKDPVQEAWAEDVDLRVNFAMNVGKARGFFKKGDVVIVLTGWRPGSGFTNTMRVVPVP

As to `C=C/C(C)=C/[C@]1(C)SC(=O)C(C)=C1O`, the values for the activity change, negative = inhibition in experiment [1] and in experiment [3] were -3.15% [at 38 µM] and 11.1% [at 38 µM], respectively. In addition, the Potency result in experiment [2], in [6], in experiment [8], in experiment [10], in experiment [11] and in experiment [15] was “inactive” in each case. Also, in experiment [4], the activity, negative = inhibition was -7.1% [at 38 µM]. The Potency in [5] is more than 46 µM. Also, the outcome in experiment [7], in experiment [9], in [12], in experiment [13] and in experiment [14] was inactive.
On to `CC(=O)OCC(=O)[C@@]1(O)CC[C@@H]2[C@@H]3CCC4=CC(=O)CC[C@@]4(C)[C@H]3C(=O)C[C@]21C`, for which the activity change, negative = inhibition in experiment [1] was 4.78% [at 38 µM]; in experiment [3], 5.8% [at 38 µM]. Also, the Potency entry in [2], in experiment [17], in [6], in experiment [18], in [19] and in [20] was “inactive” in each case. In [4], the activity, negative = inhibition was -12.6% [at 38 µM]. Besides, the Potency in experiment [16] was more than 46 µM.
Turning to `C=C[C@@]1(C)CC(=O)[C@@]2(O)[C@@]3(C)[C@H](O)CCC(C)(C)[C@@H]3[C@H](O)[C@H](OC(C)=O)[C@]2(C)O1`, the activity change, negative = inhibition in experiment [1] is -15.8% [at 38 µM]; in experiment [3] it was 5.97% [at 38 µM]. The Potency entry in experiment [2], in experiment [21], in experiment [19], in experiment [10], in experiment [11] and in experiment [15] was “inactive” throughout. Also, in experiment [4], the activity, negative = inhibition was 9.83% [at 38 µM]. Besides, the Potency in experiment [5] and in [16] was more than 46 µM throughout. In addition, the call in experiment [7], in [9], in experiment [12] and in [14] was inactive.
With `CC1(C)CCC(NC(=O)[C@H](N)CCC(=O)O)CC1`, the activity change, negative = inhibition in [1] was 5.34% [at 38 µM]; in [3] it was 2.47% [at 38 µM]. The Potency entry in [2], in [6], in experiment [8], in experiment [10], in experiment [11] and in experiment [15] was “inactive” in each case. Also, in [4], the activity, negative = inhibition is -7.41% [at 38 µM]. In addition, the Potency in experiment [5] and in [16] was more than 46 µM in each case. The compound was classed as inactive in experiment [9], in experiment [12] and in experiment [14].
For the compound `CC(C)[C@@H]1NC(=O)[C@H](CCCCN)NC(=O)[C@H](Cc2c[nH]c3ccccc23)NC(=O)[C@H](Cc2ccc(O)cc2)NC(=O)[C@H](C)N(C)C(=O)[C@H](Cc2ccccc2)NC1=O`, the results for the activity change, negative = inhibition in experiment [1] and in experiment [3] were 15.3% [at 38 µM] and -3.97% [at 38 µM], respectively. In addition, the Potency result in experiment [2], in experiment [17], in [6], in experiment [21] and in experiment [15] was “inactive” each time. For the same compound, the activity, negative = inhibition in experiment [4] is -2.13% [at 38 µM]. In addition, the Potency was more than 46 µM in [5] and 3.98 µM (active) in experiment [22]. In addition, the compound was called inactive in experiment [7], in experiment [9], in experiment [13] and in [14].
